# NALP1 yeast inh – blocks the NALP1 inflammasome reconstituted in yeast | S. cerevisiae NALP1/ASC/caspase-1 growth, X-gal OD620, 72 h | inhibition, % at 10 µM | actives 0.61% (n = 280,000); in the data active = inhibition mostly above about 24%, no sharp cut-off; inactive = mostly below about 32%
# NALP3 yeast inh – blocks the NALP3 inflammasome reconstituted in yeast | Yeast reconstituted NLRP3/ASC/caspase-1, beta-gal luminescence, 24 h | inhibition, % at 10 µM | actives 0.39% (n = 330,000);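 active = inhibition of 50% or more; inactive = inhibition below 50%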;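 note: plate controls were induced DMSO wells for no effect and uninduced yeast grown without galactose for full effect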
# tim23-1 inh – growth inhibitors of tim23-1 mutant yeast. S. cerevisiae tim23-1 growth, BacTiter-Glo luminescence, 24 h. inhibition, % at 20 µM. actives 1.3% (n = 330,000). AID 463212;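 active = growth inhibition of the mutant yeast at or above 50%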;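 note: temperature-sensitive mutant grown at 25 °C; plate controls were DMSO-treated mutant yeast for no effect and medium wells lacking yeast for full effect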
# tim10-1 inh – tim10-1 yeast growth inhibition; S. cerevisiae tim10-1 ts strain growth, BacTiter-Glo, 24 h; AID 463190; inhibition, % at 20 µM; actives 2.2% (n = 330,000);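 active = inhibition of at least 40%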;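 note: mutant grown at 25 °C; 0% = DMSO wells with yeast and 100% = wells holding no yeast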
# TIM10 inh – inhibits growth of TIM10 yeast strain | S. cerevisiae TIM10 strain growth, BacTiter-Glo luminescence, 24 h | inhibition, % at 10 µM | actives 1.4% (n = 330,000) | AID 463195;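 active = inhibition of 40% or more at the single tested concentration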;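 note: wild-type TIM10 isogenic control strain grown at permissive 25 °C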
# * marks the source's active call; other numbers are inactive results; · = not tested or not shown. Most compounds without a hit are left out; they make up all but 4.1% or so of the library.
SMILES,NALP1 yeast inh,NALP3 yeast inh,tim23-1 inh,tim10-1 inh,TIM10 inh
O=C(N/N=C/c1cc(Br)ccc1O)Nc1ccccc1,18,14,11,10,10
Cc1sc2nc(CSc3nc4ccccc4s3)[nH]c(=O)c2c1C,36*,5,7,26,25
O=C1c2ccccc2S(=O)(=O)c2cc(C(=O)N3CCC(C(=O)N4CCCCC4)CC3)ccc21,·,12,-9,-9,-6
CSc1nsc(SCC(=O)Nc2ccccc2F)n1,-19,-5,6,-5,-11
O=C(OCC(=O)c1ccc(Cl)cc1Cl)c1cnccn1,8,-6,13,9,-10
Cc1cccc(-c2nnc(SCC(=O)NC3CC3)n2C)c1,28*,11,1,-8,-2
COc1cc(-c2c(C#N)c(N)nc3c2CCCC3)ccc1O,17,-2,16,8,5
Cc1nc(NC2=NCN(Cc3ccccc3)CN2)nc2ccccc12,32*,·,·,·,·
Cc1ccnc2c1ccc1ccccc12,-4,17,19,12,-7
COCc1cc(C)nc(N2CCN(Cc3ccccc3)CC2)c1C#N,41*,10,-7,-4,-15
CCN1C(=O)c2ccc(C(=O)NCc3ccco3)cc2C1=O,31*,12,-12,-22,2
O=c1sc(Nc2ccccc2)nc2ccsc12,70*,49,49,24,20
CC(C)NCC(O)Cn1c2c(c3ccccc31)CCc1c-2cnn1-c1ccccc1 (stereo not given),22*,21,-17,20,10
CCOc1ccc(-c2nc(CCl)cs2)cc1,6,28,-2,13,-8
O=c1oc2ccccc2c(O)c1Cc1cc(Cl)c2cccnc2c1O,-6,3,8,19,5
COc1ccc([N+](=O)[O-])cc1N(CC(=O)N1CCOCC1)S(C)(=O)=O,42*,8,5,6,0
CC1(C)CC(=O)C2=C(C1)C(c1cn(-c3ccccc3)nc1-c1ccccc1)C(C#N)=C(N)O2 (stereo not given),43*,22,24,34,0
CCCc1nnc(SCC(=O)N2CCCCC2C)n1CCOC (stereo not given),24*,5,10,-4,-1
COc1ccc(/C=C/c2cc(C(=O)O)c3ccccc3n2)cc1,·,12,33,15,26
O=C(Cn1cnc2c(nnn2Cc2ccccc2F)c1=O)OCc1ccccc1,26*,-5,4,11,12
CN(C)CCCN(C(=O)CCOc1ccccc1)c1nc2c(F)cccc2s1,52*,·,·,·,·
O=C(CN1CCN(S(=O)(=O)c2ccc(F)cc2)CC1)NCC1(N2CCOCC2)CCCCC1,·,10,-7,-2,8
CC(CN1CCOCC1)OC(=O)C1COc2ccccc2O1 (stereo not given),28*,7,0,0,-9
CC(C)c1ccc(/C=C/C(=O)Nc2ccc(CN3CCOCC3)cc2)cc1,40*,25,24,-14,-33
Cc1sc2nc(SCc3ccccc3)n(Cc3ccco3)c(=O)c2c1C,17,11,16,7,0
SMILES,NALP1 yeast inh,NALP3 yeast inh,tim23-1 inh,tim10-1 inh,TIM10 inh
Cc1ccccc1C(=O)OC1OC(=O)C(Cl)=C1N1CCOCC1 (stereo not given),15,-5,18,11,14
O=C1N=C(N2CCN(c3ccccc3)CC2)SC1Cc1ccccc1 (stereo not given),40*,35,27,8,-26
N/C(=N\OC(=O)COc1cc(Cl)c(Cl)cc1Cl)c1ccccn1,20,40,17,35,28
CN(C)c1ccc(NC(=O)c2cccc(N3C(=O)CCC3=O)c2)cc1,40*,7,14,14,16
O=C(CCCN1C(=O)c2ccccc2C1=O)Nc1ccc(S(=O)(=O)N2CCOCC2)cc1,14,-10,12,14,8
CCOc1ccc(C(=O)NCC(=O)NNC(=O)c2ccco2)cc1OCC,·,9,-11,-17,-3
CCOC(=O)n1c(=O)n(Cc2ccccc2C)c2ccccc21,-1,9,41,30,12
CN(CCCNC(=O)Cn1cccc1C(=O)c1ccccc1)C1CCCCC1,5,-2,5,7,12
CCC1CCCCN1C(=O)CSc1nnc(-c2ccc(OC)cc2)o1 (stereo not given),44*,10,26,31,13
CCN1CCN(C(=S)Nc2ccc(Cl)c(Cl)c2)CC1,51*,8,12,-4,4
C(=N\Nc1ccc(-n2ccnc2)nn1)/c1ccccc1,44*,19,-10,-11,3
CCOC(=O)CCC(=O)O[C@H]1[C@H](O[C@@H]2[C@@H](C)[C@H](O[C@H]3C[C@@](C)(OC)[C@@H](O)[C@H](C)O3)[C@@H](C)C(=O)O[C@H](CC)[C@@](C)(O)[C@H](O)[C@@H](C)C(=O)[C@H](C)C[C@@]2(C)O)O[C@H](C)C[C@@H]1N(C)C,92*,·,·,·,·
CC1C(=O)N2CCCc3cc(S(=O)(=O)N(C)c4ccccc4)cc1c32 (stereo not given),-6,-3,-7,9,1

# From PubChem
